{"source": "the supplement of paper PMC10849652", "note": "The full data set covers some 7,900 targets. This sample favours those with a hit. About 0.6% of all pairs of compound and target were hits.", "data": [{"compound": "CNc1nc(-c2ccc3c(N)n[nH]c3c2)cc(N2C[C@@H](C(=O)NC3CCCCC3)CC[C@H]2C)n1", "test": "log2 fold change, soluble protein after heating vs DMSO (PISA); higher = thermal stabilisation; K562 cells, 10 uM, 30 min; active = over 0.2 and 3.5 SD of the protein, either way, in both replicates (recomputed)", "how_it_was_run": "(§1)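 K562 cells at 2×10^6 cells/mL were treated with 10 μM compound for 30 min. Aliquots were heated for 3 min across 48°C-58°C, pooled, and extracted in PBS with 0.5% NP-40 at 4°C; soluble protein was the supernatant after 21,000xg for 90 min. Soluble protein was quantified by TMTpro 16plex LC-MS/MS with channel sums equalised, and reported as log2 fold change in thermal stability against DMSO controls, with values from duplicates.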", "values": [{"target": "FAM207A (UniProt Q9NSI2)", "log2 fold change": "0.007 (inactive)"}, {"target": "FAM160B1 (UniProt Q5W0V3)", "sequence (Q5W0V3 whole entry, looked up)": "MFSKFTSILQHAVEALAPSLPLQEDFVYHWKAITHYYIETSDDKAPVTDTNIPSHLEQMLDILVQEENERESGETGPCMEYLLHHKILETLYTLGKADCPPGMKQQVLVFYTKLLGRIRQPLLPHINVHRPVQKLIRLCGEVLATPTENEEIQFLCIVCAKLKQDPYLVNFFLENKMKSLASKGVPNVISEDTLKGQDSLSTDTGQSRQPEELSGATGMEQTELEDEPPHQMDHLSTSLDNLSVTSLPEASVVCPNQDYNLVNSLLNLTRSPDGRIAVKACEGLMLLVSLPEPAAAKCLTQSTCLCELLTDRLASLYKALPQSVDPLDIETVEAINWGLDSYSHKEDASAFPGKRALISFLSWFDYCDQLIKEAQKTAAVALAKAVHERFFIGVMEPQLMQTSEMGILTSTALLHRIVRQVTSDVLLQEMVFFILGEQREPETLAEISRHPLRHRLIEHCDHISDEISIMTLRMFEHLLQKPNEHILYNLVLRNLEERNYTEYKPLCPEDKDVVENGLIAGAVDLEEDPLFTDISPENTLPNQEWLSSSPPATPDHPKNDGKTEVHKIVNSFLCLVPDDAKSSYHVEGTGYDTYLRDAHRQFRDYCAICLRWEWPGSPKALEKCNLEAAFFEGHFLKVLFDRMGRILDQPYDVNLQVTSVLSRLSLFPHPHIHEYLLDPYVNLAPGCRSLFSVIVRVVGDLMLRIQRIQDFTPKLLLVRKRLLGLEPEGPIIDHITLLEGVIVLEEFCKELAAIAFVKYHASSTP", "log2 fold change": "-0.007 (inactive)"}, {"target": "EDC3 (UniProt Q96F86)", "sequence (Q96F86 whole entry, looked up)": "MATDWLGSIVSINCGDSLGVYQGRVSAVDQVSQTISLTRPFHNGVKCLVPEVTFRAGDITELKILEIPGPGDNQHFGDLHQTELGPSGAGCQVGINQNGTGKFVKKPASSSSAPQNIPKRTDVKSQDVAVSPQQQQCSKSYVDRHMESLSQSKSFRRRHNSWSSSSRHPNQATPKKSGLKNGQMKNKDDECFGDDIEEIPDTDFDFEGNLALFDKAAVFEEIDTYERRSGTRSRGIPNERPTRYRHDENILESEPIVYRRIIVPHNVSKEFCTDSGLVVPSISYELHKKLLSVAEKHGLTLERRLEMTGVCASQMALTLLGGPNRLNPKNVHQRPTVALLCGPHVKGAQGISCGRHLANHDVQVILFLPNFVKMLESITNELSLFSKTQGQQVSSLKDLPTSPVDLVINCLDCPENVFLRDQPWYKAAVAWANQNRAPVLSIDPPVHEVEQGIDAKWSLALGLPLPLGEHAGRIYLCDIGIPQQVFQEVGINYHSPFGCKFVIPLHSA", "log2 fold change": "-0.237 (inactive)"}, {"target": "DSN1 (UniProt Q9H410)", "log2 fold change": "0.016 (inactive)"}, {"target": "DNAJB1 (UniProt P25685)", "log2 fold change": "-0.033 (inactive)"}, {"target": "CYB561A3 isoform 2 (UniProt Q8NBI2)", "log2 fold change": "-0.068 (inactive)"}, {"target": "DNAJB12 (UniProt Q9NXW2)", "sequence (Q9NXW2 whole entry, looked up)": "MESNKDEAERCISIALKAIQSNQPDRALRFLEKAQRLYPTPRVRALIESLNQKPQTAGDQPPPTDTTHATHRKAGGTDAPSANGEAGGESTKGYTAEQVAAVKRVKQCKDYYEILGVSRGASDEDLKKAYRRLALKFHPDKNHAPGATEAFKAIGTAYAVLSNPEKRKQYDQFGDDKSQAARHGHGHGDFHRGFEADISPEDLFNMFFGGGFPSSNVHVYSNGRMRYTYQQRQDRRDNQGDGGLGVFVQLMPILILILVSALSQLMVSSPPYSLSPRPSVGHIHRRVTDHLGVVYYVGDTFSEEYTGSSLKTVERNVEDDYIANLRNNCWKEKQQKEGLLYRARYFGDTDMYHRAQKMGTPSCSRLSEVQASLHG", "log2 fold change": "-0.011 (inactive)"}, {"target": "DDB1 (UniProt Q16531)", "sequence (Q16531 whole entry, looked up)": "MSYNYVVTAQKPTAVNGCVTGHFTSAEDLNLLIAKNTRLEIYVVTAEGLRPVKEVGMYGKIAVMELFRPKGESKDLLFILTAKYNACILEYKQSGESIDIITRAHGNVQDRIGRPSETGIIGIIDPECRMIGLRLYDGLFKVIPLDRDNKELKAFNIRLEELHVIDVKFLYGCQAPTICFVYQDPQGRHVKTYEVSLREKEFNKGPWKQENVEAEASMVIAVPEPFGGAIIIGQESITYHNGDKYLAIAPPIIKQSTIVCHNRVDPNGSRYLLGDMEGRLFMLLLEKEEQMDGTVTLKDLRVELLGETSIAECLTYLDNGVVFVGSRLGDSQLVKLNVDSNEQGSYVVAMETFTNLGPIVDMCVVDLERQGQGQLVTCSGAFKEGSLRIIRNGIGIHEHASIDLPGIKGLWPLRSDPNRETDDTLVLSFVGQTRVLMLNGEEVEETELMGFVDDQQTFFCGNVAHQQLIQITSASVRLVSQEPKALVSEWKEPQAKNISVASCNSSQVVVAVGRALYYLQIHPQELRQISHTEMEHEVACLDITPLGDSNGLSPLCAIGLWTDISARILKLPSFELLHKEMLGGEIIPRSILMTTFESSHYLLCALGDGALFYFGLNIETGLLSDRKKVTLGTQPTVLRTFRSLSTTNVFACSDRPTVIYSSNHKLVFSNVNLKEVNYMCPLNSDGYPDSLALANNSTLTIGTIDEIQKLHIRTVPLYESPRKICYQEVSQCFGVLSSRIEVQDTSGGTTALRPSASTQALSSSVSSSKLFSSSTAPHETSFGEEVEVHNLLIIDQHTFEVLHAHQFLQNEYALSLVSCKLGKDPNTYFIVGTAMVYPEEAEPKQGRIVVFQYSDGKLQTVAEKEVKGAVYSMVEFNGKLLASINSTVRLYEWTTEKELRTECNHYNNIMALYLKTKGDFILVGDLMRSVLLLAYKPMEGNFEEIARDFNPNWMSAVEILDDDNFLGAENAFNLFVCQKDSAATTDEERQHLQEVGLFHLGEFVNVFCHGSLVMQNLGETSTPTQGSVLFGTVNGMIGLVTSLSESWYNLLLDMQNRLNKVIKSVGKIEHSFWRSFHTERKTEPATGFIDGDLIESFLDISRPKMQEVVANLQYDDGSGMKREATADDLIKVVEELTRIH", "log2 fold change": "-0.035 (inactive)"}, {"target": "FAM3A (UniProt P98173)", "log2 fold change": "0.075 (inactive)"}, {"target": "EXOSC10 (UniProt Q01780)", "sequence (Q01780 whole entry, looked up)": "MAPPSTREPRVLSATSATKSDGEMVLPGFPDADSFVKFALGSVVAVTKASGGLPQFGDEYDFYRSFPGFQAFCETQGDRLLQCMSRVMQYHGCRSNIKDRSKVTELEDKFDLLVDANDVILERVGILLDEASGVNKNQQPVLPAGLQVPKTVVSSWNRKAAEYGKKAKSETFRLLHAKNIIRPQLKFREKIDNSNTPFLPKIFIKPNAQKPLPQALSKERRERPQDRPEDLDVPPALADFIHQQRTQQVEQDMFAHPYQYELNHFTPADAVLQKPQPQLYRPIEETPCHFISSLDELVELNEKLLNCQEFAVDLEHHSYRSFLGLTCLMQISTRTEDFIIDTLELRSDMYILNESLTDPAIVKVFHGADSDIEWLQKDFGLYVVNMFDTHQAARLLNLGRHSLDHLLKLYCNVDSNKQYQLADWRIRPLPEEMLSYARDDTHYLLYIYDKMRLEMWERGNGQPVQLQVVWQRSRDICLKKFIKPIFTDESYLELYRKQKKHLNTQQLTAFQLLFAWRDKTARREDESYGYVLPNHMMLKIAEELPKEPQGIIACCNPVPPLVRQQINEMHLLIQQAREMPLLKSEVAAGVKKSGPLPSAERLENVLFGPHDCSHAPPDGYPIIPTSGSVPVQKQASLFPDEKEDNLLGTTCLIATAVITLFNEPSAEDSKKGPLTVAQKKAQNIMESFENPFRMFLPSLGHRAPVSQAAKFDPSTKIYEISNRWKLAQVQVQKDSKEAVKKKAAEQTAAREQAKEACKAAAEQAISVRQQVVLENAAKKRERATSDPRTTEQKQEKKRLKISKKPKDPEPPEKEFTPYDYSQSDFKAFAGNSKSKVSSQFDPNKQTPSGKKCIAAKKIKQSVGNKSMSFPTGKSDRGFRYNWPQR", "log2 fold change": "0.022 (inactive)"}, {"target": "ENTPD7 (UniProt Q9NQZ7)", "log2 fold change": "0.136 (inactive)"}, {"target": "EEF1A1 (UniProt P68104)", "log2 fold change": "0.102 (inactive)"}, {"target": "CTSZ (UniProt Q9UBR2)", "log2 fold change": "0.012 (inactive)"}, {"target": "DOCK8 (UniProt Q8NF50)", "log2 fold change": "-0.06 (inactive)"}, {"target": "DNAJC24 (UniProt Q6P3W2)", "sequence (Q6P3W2 whole entry, looked up)": "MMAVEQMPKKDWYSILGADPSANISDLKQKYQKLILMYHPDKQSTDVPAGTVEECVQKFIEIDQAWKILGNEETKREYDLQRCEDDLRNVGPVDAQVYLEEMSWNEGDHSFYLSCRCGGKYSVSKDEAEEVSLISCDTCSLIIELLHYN", "log2 fold change": "-0.351 (active)"}, {"target": "DHRS3 (UniProt O75911)", "sequence (O75911 whole entry, looked up)": "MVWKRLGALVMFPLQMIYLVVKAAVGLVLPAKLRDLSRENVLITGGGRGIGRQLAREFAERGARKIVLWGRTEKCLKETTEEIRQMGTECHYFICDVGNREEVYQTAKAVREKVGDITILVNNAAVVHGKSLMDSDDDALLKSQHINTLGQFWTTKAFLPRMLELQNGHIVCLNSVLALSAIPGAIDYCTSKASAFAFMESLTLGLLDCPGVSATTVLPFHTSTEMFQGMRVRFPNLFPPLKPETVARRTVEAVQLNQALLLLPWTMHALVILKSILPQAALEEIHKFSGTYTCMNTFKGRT", "log2 fold change": "-0.016 (inactive)"}, {"target": "EIF2AK3 (UniProt Q9NZJ5)", "log2 fold change": "0.082 (inactive)"}, {"target": "ELAC1 (UniProt Q9H777)", "log2 fold change": "0.049 (inactive)"}, {"target": "EIF4G3 isoform 3 (UniProt O43432)", "log2 fold change": "-0.056 (inactive)"}, {"target": "FAM118A (UniProt Q9NWS6)", "sequence (Q9NWS6 whole entry, looked up)": "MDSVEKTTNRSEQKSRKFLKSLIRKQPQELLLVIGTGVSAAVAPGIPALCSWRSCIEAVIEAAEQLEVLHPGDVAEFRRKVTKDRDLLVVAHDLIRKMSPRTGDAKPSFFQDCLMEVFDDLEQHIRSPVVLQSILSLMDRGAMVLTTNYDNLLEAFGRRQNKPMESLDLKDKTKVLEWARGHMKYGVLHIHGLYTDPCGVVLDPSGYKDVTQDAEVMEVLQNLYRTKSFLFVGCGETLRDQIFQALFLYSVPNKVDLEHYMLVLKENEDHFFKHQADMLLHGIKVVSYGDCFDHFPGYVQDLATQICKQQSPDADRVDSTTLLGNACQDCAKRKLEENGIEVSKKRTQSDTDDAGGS", "log2 fold change": "0.068 (inactive)"}, {"target": "DTWD1 (UniProt Q8N5C7)", "sequence (Q8N5C7 whole entry, looked up)": "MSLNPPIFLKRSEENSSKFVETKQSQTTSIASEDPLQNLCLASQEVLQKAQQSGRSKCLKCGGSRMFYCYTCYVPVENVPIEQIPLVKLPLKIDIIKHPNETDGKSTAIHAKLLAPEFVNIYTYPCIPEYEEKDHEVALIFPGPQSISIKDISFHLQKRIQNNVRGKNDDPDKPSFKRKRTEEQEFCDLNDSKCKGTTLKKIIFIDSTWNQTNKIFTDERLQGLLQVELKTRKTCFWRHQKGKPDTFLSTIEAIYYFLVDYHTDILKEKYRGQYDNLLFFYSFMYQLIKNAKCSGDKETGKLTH", "log2 fold change": "0.152 (inactive)"}, {"target": "DNAH11 (UniProt Q96DT5)", "log2 fold change": "0.061 (inactive)"}, {"target": "FAM193B (UniProt Q96PV7)", "log2 fold change": "0.096 (inactive)"}, {"target": "DYNC1LI2 (UniProt O43237)", "log2 fold change": "0.003 (inactive)"}, {"target": "DAXX (UniProt Q9UER7)", "log2 fold change": "0.018 (inactive)"}, {"target": "DENND10 (UniProt Q8TCE6)", "log2 fold change": "-0.035 (inactive)"}, {"target": "DLD (UniProt P09622)", "log2 fold change": "-0.023 (inactive)"}, {"target": "CWF19L2 (UniProt Q2TBE0)", "log2 fold change": "-0.014 (inactive)"}, {"target": "ELF1 (UniProt P32519)", "log2 fold change": "-0.03 (inactive)"}, {"target": "DYRK1A isoform 2 (UniProt Q13627)", "log2 fold change": "0.029 (inactive)"}, {"target": "EIF4E2 (UniProt O60573)", "log2 fold change": "0.008 (inactive)"}, {"target": "FAM241A (UniProt Q8N8J7)", "sequence (Q8N8J7 whole entry, looked up)": "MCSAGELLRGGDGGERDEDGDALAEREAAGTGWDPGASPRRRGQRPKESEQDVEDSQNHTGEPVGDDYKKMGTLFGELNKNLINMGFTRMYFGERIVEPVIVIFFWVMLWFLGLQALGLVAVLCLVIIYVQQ", "log2 fold change": "-0.003 (inactive)"}, {"target": "CTSH (UniProt P09668)", "log2 fold change": "-0.03 (inactive)"}, {"target": "CYP24A1 (UniProt Q07973)", "log2 fold change": "0.078 (inactive)"}, {"target": "CTNNB1 (UniProt P35222)", "log2 fold change": "-0.025 (inactive)"}]}, {"compound": "COC(=O)N[C@@H](C)CNc1nccc(-c2cn(C(C)C)nc2-c2cc(Cl)cc(NS(C)(=O)=O)c2F)n1 [encorafenib]", "test": "log2 fold change, soluble protein after heating vs DMSO (PISA); higher = thermal stabilisation; K562 cells, 10 uM, 30 min; active = over 0.2 and 3.5 SD of the protein, either way, in both replicates (recomputed)", "how_it_was_run": "as §1", "values": [{"target": "FAM207A (UniProt Q9NSI2)", "log2 fold change": "0.149 (inactive)"}, {"target": "FAM160B1 (UniProt Q5W0V3)", "log2 fold change": "-0.015 (inactive)"}, {"target": "EDC3 (UniProt Q96F86)", "log2 fold change": "0.048 (inactive)"}, {"target": "DSN1 (UniProt Q9H410)", "log2 fold change": "0.02 (inactive)"}, {"target": "DNAJB1 (UniProt P25685)", "log2 fold change": "-0.009 (inactive)"}, {"target": "EEF2K (UniProt O00418)", "log2 fold change": "-0.036 (inactive)"}, {"target": "CYB561A3 isoform 2 (UniProt Q8NBI2)", "log2 fold change": "-0.014 (inactive)"}, {"target": "DNAJB12 (UniProt Q9NXW2)", "log2 fold change": "-0.018 (inactive)"}, {"target": "DYNC1I2 isoform 2 (UniProt Q13409)", "log2 fold change": "-0.108 (inactive)"}, {"target": "DDB1 (UniProt Q16531)", "log2 fold change": "0.003 (inactive)"}, {"target": "FAM3A (UniProt P98173)", "log2 fold change": "0.118 (inactive)"}, {"target": "EXOSC10 (UniProt Q01780)", "log2 fold change": "-0.327 (inactive)"}, {"target": "ENTPD7 (UniProt Q9NQZ7)", "log2 fold change": "-0.26 (inactive)"}, {"target": "EEF1A1 (UniProt P68104)", "log2 fold change": "-0.009 (inactive)"}, {"target": "FAM118B (UniProt Q9BPY3)", "log2 fold change": "0.029 (inactive)"}, {"target": "CTSZ (UniProt Q9UBR2)", "log2 fold change": "-0.012 (inactive)"}, {"target": "DOCK8 (UniProt Q8NF50)", "log2 fold change": "-0.079 (inactive)"}, {"target": "DNAJC24 (UniProt Q6P3W2)", "log2 fold change": "0.038 (inactive)"}, {"target": "DHRS3 (UniProt O75911)", "log2 fold change": "0.004 (inactive)"}, {"target": "EIF2AK3 (UniProt Q9NZJ5)", "log2 fold change": "-0.216 (inactive)"}, {"target": "ELAC1 (UniProt Q9H777)", "log2 fold change": "0.063 (inactive)"}, {"target": "EIF4G3 isoform 3 (UniProt O43432)", "log2 fold change": "0.031 (inactive)"}, {"target": "FAM118A (UniProt Q9NWS6)", "log2 fold change": "-0.172 (inactive)"}, {"target": "CTNNBL1 (UniProt Q8WYA6)", "log2 fold change": "0.121 (inactive)"}, {"target": "DTWD1 (UniProt Q8N5C7)", "log2 fold change": "0.051 (inactive)"}, {"target": "DOLPP1 (UniProt Q86YN1)", "log2 fold change": "-0.057 (inactive)"}, {"target": "DNAH11 (UniProt Q96DT5)", "log2 fold change": "0.152 (inactive)"}, {"target": "FAM193B (UniProt Q96PV7)", "log2 fold change": "0.162 (inactive)"}, {"target": "DYNC1LI2 (UniProt O43237)", "log2 fold change": "0.212 (inactive)"}, {"target": "DAXX (UniProt Q9UER7)", "log2 fold change": "-0.097 (inactive)"}, {"target": "DENND10 (UniProt Q8TCE6)", "log2 fold change": "0.008 (inactive)"}, {"target": "DLD (UniProt P09622)", "log2 fold change": "-0.011 (inactive)"}, {"target": "CWF19L2 (UniProt Q2TBE0)", "log2 fold change": "-0.002 (inactive)"}, {"target": "ELF1 (UniProt P32519)", "log2 fold change": "0.018 (inactive)"}, {"target": "DYRK1A isoform 2 (UniProt Q13627)", "log2 fold change": "0.014 (inactive)"}, {"target": "EIF4E2 (UniProt O60573)", "log2 fold change": "-0.013 (inactive)"}, {"target": "FAM241A (UniProt Q8N8J7)", "log2 fold change": "-0.009 (inactive)"}, {"target": "CTSH (UniProt P09668)", "log2 fold change": "0.018 (inactive)"}, {"target": "CYP24A1 (UniProt Q07973)", "log2 fold change": "0.075 (inactive)"}, {"target": "CTNNB1 (UniProt P35222)", "log2 fold change": "0.079 (inactive)"}]}]}
